# Source: PubChem BioAssay (several laboratories)
# TLR9-MyD88 block: inhibitors of TLR9-MyD88 association in cells, primary screen, cell-based, CHO, BLA complementation, fluorescence; hit rate 0.21% among 340,000; AID 504734, 2011; inhibition, % at 4.98 µM; CCF4 FRET ratio;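 active = inhibition above the mean over all tested compounds plus 3 SD, cut at about 21% in these data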;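 note: 0% = DMSO only wells and 100% = clavulanate BLA inhibitor control wells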
# Granule exo inh: LAMP-1 surface exposure blockers, TALL-104 cells – cell-based, flow cytometry, MLPCN library, primary screen. TALL-104 LAMP-1 surface exposure; cells stimulated with thapsigargin and PMA. inhibition, % at 10 µM. hit rate 0.66% among 360,000. AID 651702, 2012;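 active = inhibition above about 55%, limit read from the data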
# TLR4-MyD88 BLA: inhibitors of TLR4-MyD88 association in cells, primary screen, cell-based, HeLa CL3-4, BLA complementation, FRET ratio; Toll-like receptor 4 (Homo sapiens) + Myeloid differentiation primary response protein …; HeLa CL3-4 TLR4/MyD88 BLA complementation; inhibition, % at 8.4 µM; hit rate 0.18% among 200,000; AID 861, 2007; in the data active = inhibition above about 25%;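 note: 0% = vehicle and 100% = reference inhibitor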
# ABHD5-PLIN5 inh: ABHD5-PLIN5 interaction inhibitors, primary screen, cell lysate, split luciferase complementation, luminescence. inhibition, % at 4 µM. Perilipin-5 (Homo sapiens) + 1-acylglycerol-3-phosphate O-acyltransferase ABHD5 (Homo …. AID 602281, 2012. Split G. princeps luciferase complementation, 4 h. hit rate 0.78% among 360,000;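 active = inhibition above the mean inhibition across every tested compound plus 3 SD, cut at about 22% in these data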;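 note: 0% = DMSO only wells and the 100% control is not disclosed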
# Target sequence (Q00G26 whole entry, looked up): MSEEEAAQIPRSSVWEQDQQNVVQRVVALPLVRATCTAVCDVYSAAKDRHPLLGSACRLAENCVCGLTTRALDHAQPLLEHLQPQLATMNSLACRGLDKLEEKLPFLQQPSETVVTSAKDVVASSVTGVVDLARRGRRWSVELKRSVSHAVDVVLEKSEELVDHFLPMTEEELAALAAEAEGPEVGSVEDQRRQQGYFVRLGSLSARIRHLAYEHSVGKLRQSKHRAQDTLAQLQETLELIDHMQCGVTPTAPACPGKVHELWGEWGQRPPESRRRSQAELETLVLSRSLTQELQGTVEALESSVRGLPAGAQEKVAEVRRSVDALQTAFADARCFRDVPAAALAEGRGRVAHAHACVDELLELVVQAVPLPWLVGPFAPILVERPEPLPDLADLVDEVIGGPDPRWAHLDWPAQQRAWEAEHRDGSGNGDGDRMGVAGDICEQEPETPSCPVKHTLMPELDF
# Target sequence (Q8WTS1 whole entry, looked up): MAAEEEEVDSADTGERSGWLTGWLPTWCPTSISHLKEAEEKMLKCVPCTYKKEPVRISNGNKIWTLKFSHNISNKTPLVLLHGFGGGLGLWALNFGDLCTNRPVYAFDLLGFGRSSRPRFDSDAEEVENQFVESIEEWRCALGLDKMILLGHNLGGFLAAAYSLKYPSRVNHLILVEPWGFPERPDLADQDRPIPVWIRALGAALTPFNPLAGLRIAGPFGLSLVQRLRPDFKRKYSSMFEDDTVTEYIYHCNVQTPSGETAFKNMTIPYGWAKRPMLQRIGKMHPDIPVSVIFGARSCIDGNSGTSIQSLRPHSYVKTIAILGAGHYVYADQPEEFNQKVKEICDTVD
# NOD2 RIPK2 PPI: NOD2-RIPK2 binding disruptors in cells, primary screen, fluorescence, CHO cells, BLA complementation; hit rate 0.38% among 360,000; Receptor-interacting serine/threonine-protein kinase 2 (Homo sapiens), O43353; inhibition, % at 4.98 µM; CCF4 ratio; in the data active = inhibition above about 21%;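 note: 0% = vehicle only and 100% = reference blocker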
# PRMT1 inh: PRMT1 methyltransferase inhibitors, primary screen, biochemical, fluorescence polarization; inhibition, % at 2.79 µM; recombinant PRMT1, activity-based probe fluorescence polarization; Protein arginine N-methyltransferase 1 (Homo sapiens), Q99873; hit rate 1.3% among 370,000;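 active = inhibition above about 21% made by adding two undisclosed values, limit read from the data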
# PRMT1 confirm: PRMT1 methyltransferase inhibitors, confirmation, biochemical, fluorescence polarization, triplicate; inhibition, % at 2.79 µM; recombinant His-PRMT1, activity-based probe fluorescence polarization; hit rate 42% among 3,300; shares compounds with PRMT1 inh;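 active = mean inhibition across replicates above the hit cutoff derived for the earlier primary screen, cut at about 22% in these data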
# * hit, by the source's call; x = no result given. A selection: hits, their analogues and other compounds. The true share with any hit is near 2.6%.
SMILES,TLR9-MyD88 block,Granule exo inh,TLR4-MyD88 BLA,ABHD5-PLIN5 inh,NOD2 RIPK2 PPI,PRMT1 inh,PRMT1 confirm
Cc1cccc2sc(NC(=O)CCn3cccc3)nc12,4.4,2.1,-1.4,2.4,2.4,5.2,x
COC(=O)C1=C(C)N(Cc2ccc(C)cc2)C(=O)/C1=C\c1ccc(O)c(OC)c1,-14.3,6.8,-3.3,21.0,-7.7,27.3*,5.4
Cc1ccccc1C(=O)N[C@@H](Cc1cccnc1)C(=O)N1CCC[C@H]1C(=O)NC1CCCC1,x,x,x,x,x,1.5,x
CCOC(=S)SCC(=O)Nc1ncc(C)s1,4.5,-2.8,x,1.9,5.3,58.9*,46.4*
COc1cc(Cl)c(C)cc1NC(=O)CSc1sc2c(O)cc(=O)[nH]c2c1C#N,0.9,-12.3,x,0.8,4.3,35.6*,12.5
NNc1cc([N+](=O)[O-])cc2c1C(=O)N(Cc1ccccc1)S2=O (stereo not given),2.7,-2.5,-2.3,-15.8,2.9,25.9*,2.7
O=C(NNC1CC(=O)N(c2ccc3c(c2)OCCO3)C1=O)c1ccc(Cl)cc1 (stereo not given),-9.1,6.9,-6.1,-0.6,-5.7,56.1*,-4.7
CCN1CCN(C(=S)c2ccc(OCC(=O)NCc3ccccc3)cc2)CC1,1.4,7.1,-8.3,-1.4,4.8,27.0*,37.7*
CCCCCCCCN1C(=O)[C@@H](CC(=O)N2CCN(C(=O)C3CC3)CC2)C[C@@]2(C(=O)OC)C1=C[C@H](COCc1ccccc1)O[C@@H]2C,x,x,x,x,x,1.9,x
COC(=O)c1c(-c2ccc(OC)cc2)c2c(c3c4cc(OC)ccc4n(C(=O)c4ccccc4)c13)C(=O)N(C)C2,x,x,x,x,x,-2.8,x
Cc1[nH]c(=S)c(C#N)c(C)c1C(=O)Nc1ccccc1,5.1,2.6,-19.1,2.4,-1.9,33.1*,12.7
CCc1nnc(NC(=O)c2nc(Cl)ccc2Cl)s1,-2.9,-2.1,x,2.5,-10.6,0.0,x
S=C1NC2=C(CCCC2=C2SCCCS2)C(c2ccccc2)N1 (stereo not given),-5.6,3.6,-17.0,3.4,0.3,35.2*,4.3
COC(=O)C1CN(Cc2cn(Cc3ccc(C)cc3)nn2)CCS(=O)(=O)N1Cc1ccc(OC)cc1 (stereo not given),x,x,x,x,x,1.5,x
CCOc1ccc(/C=C/C2=Cc3c(sc(NC(=O)CSc4n[nH]c(N)n4)c3C#N)C(C)(C)C2)cc1,-1.2,77.6*,13.9,6.1,13.7,33.1*,9.1
COc1ccc(-c2cn(-c3ccc(C)c(C)c3)c(=S)[nH]2)cc1OC,10.5,1.1,x,-12.8,9.2,30.7*,18.0
CCOC(=O)c1c(-c2ccc(C)o2)csc1NC(=S)NC(=O)N(C)C,-1.4,52.2,1.9,11.9,7.8,80.3*,11.5
CC(C(=O)OCC(=O)c1ccc([N+](=O)[O-])cc1)N1C(=O)C2C3C=CC(C3)C2C1=O (stereo not given),-1.3,-10.4,x,-19.6,1.6,27.7*,4.0
Cc1cccc(Cl)c1NC(=O)N(C)c1ccccc1,x,x,x,x,x,2.5,x
c1cc2ccn(CC3CC3)c2cc1-c1ccc2ccn(CC3CC3)c2c1,x,x,x,x,x,-1.3,x
CCN(CC)c1ccc(/C=C/c2ccc3ccc(OC)cc3[n+]2CC)cc1,3.9,-12.8,x,19.2,2.2,0.4,x
O=C(COC(=O)CNC(=O)c1ccco1)Nc1ncc(Cl)cc1Cl,3.5,0.4,x,11.9,-4.1,35.2*,15.6
O=C(C1=NN[C@@H]2C(=O)N(c3cccc(F)c3)C(=O)[C@H]12)c1cnccn1,x,17.0,x,0.6,5.5,35.8*,14.2
CC(CCN1CCOCC1)c1ccccc1 (stereo not given),-4.8,-2.8,x,-10.6,-2.2,0.7,x
CN1C(C(=O)NCc2ccc(OC(F)(F)F)cc2)CC2Cn3c(nc4ccccc43)C21 (stereo not given),3.2,5.1,x,1.9,-0.4,-1.1,x
SMILES,TLR9-MyD88 block,Granule exo inh,TLR4-MyD88 BLA,ABHD5-PLIN5 inh,NOD2 RIPK2 PPI,PRMT1 inh,PRMT1 confirm
CCc1c(O)nc(SCC(=O)Nc2ccc(Cl)cc2)n(-c2ccccc2)c1=O,-10.7,4.6,x,0.7,-8.4,37.6*,35.1*
C[C@H](CO)N1C[C@H](C)[C@H](CN(C)C(=O)Nc2ccc(F)cc2)Oc2ncc(Br)cc2C1=O,x,x,x,x,x,-2.3,x
Cc1nnc(SCC(=O)Nc2sc3c(c2C(N)=O)CCC(C)C3)[nH]c1=O (stereo not given),4.4,0.8,x,-10.7,9.4,25.9*,51.0*
O=C(COC(=O)c1c2c(nc3ccccc13)/C(=C\c1ccco1)CC2)NC1CCCC1,-1.1,-6.1,x,2.3,4.1,27.7*,17.3
COc1cccc(/C=N/N2C(=O)CSC2=S)c1O,1.2,-0.5,-8.9,-21.0,4.4,38.5*,53.5*
N#Cc1ccc(Oc2cccc3cccnc23)c([N+](=O)[O-])c1,-4.2,7.7,x,5.3,-7.5,26.5*,4.9
S=c1[nH]nc(COc2ccc(Cl)cc2)n1-c1ccc(Cl)cc1,6.7,-3.3,x,-0.6,3.4,27.5*,16.6
COc1ccc(Cc2c(-c3ccco3)nc3ccc(Cl)cn23)c(C)c1,x,36.4,x,26.8*,1.8,27.3*,14.9
Cc1snc(SCC(=O)c2ccc([N+](=O)[O-])cc2)c1C#N,-5.0,45.3,1.4,-16.1,-0.8,46.5*,53.1*
COc1ccc2c(Cl)c(C(=O)N/N=C3\CCCC(=O)C3)sc2c1,6.3,-1.1,12.4,4.3,15.4,37.5*,-5.7
COc1ccc(CN(CCN2CCOCC2)C(=O)c2cccc(F)c2F)cc1OC,x,x,x,x,x,-0.8,x
O=C(CNC(=O)c1cccs1)c1ccc([N+](=O)[O-])cc1,5.9,1.9,-6.4,-4.3,-6.0,5.0,x
C[C@@H]1CN([C@H](C)CO)S(=O)(=O)c2ccc(Br)cc2O[C@H]1CN(C)CC1CCOCC1,x,x,x,x,x,-1.5,x
COc1ccc(S[C@]2(C(=O)N3CCN(C(C)=O)CC3)CC(=O)N(S(=O)(=O)c3ccc(F)cc3)[C@@H]2c2ccc(OC)cc2)cc1,x,x,x,x,x,43.1*,37.2*
CCOc1ccc(/C=C2\CCC(C3CCCC3)C2=O)cc1OC (stereo not given),-7.1,-5.5,x,3.1,-2.9,-0.8,x
COc1ccc(S(=O)(=O)Nc2ccc3c(c2)C(=O)N([C@H](C)CO)C[C@H](C)[C@H](CN(C)C(=O)Nc2ccc(F)cc2)OCCCC[C@@H](C)O3)cc1,x,x,x,x,x,0.3,x
